# Screening results as filed in PubChem.
# GDH-TPI counter-1: counter-screen for M. tuberculosis FBA inhibitors: GDH-TPI coupled enzymes; inhibition, % at 4.8 µM; actives 1.2% (n = 360,000); GDH-TPI coupled enzyme counterscreen, NADH absorbance; in the data active = inhibition above about 30%;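 also: 0% = DMSO wells and 100% = wells lacking the enzyme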
# Rv3671c inh: inhibitors of M. tuberculosis serine protease Rv3671c. P9WHR9. inhibition, % at 5.96 µM. actives 0.048% (n = 320,000). AID 2606; in the data active = inhibition above about 38%;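 also: extracellular domain of Rv3671c used as enzyme; 0% = enzyme with DMSO and 100% = no enzyme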
# Mtb FBA inh: inhibitors of M. tuberculosis fructose-bisphosphate aldolase; P9WQA3; purified M. tuberculosis FBA, fluorescence read-out; inhibition, % at 1 µM; actives 2.3% (n = 360,000);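 also: 0% = vehicle and 100% = reference inhibitor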
# Target sequence (P9WQA3 whole entry, looked up): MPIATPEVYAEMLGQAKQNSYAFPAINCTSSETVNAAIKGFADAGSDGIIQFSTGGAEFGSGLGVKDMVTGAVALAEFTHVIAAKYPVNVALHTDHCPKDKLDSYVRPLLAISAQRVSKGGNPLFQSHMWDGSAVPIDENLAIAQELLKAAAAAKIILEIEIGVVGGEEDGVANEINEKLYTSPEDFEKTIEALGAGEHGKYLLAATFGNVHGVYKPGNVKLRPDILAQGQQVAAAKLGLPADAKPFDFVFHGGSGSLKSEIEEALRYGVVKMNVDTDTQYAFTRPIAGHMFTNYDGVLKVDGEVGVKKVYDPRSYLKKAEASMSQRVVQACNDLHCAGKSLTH
# BioA inh: BioA (M. tuberculosis) enzyme inhibition; actives 0.096% (n = 360,000); inhibition, % at 9.99 µM; purified M. tuberculosis BioA enzyme, plate reader; AID 602481; in the data active = inhibition above about 40%; inconclusive = no clear call, values can overlap the other calls
# FadD28 binding: inhibitors of Mycobacterium tuberculosis FadD28 bisubstrate binding | FadD28 bisubstrate probe binding, fluorescence polarization | inhibition, % at 12.5 µM | actives 0.22% (n = 360,000) | AID 588549; in the data active = inhibition above about 8.5%, passing the limit was not always enough; inconclusive = no clear call, values can overlap the other calls
# Mtb FBA inh conf: Mtb FBA inhibition, confirmed; shares compounds with Mtb FBA inh; inhibition, % at 1 µM; actives 78% (n = 5,600); purified M. tuberculosis FBA, fluorescence read-out;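 also: 0% = vehicle wells and 100% = reference inhibitor wells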
# GDH-TPI counter-2: GDH-TPI inhibition counter-screen for FBA inhibitors; shares compounds with Mtb FBA inh; GDH-TPI coupled enzyme counterscreen, fluorescence; inhibition, % at 1 µM; actives 81% (n = 5,600); AID 652141; in the data active = inhibition above about 10%
# GDH-TPI DR: inhibits GDH-TPI coupling enzymes in dose response. GDH-TPI coupled enzyme assay, fluorescence, artifact counterscreen. actives 79% (n = 170). IC50, µM. shares compounds with Mtb FBA inh; call rule not given here
# Active calls of the source: *; ? = inconclusive; · = not tested or not shown; + = active, no number. The list is not random: actives were taken first. Their share in the collection is about 3%. Rule as the data show it, unless noted: active = inhibition above about 27%; inactive = the rest.
SMILES,GDH-TPI counter-1,Rv3671c inh,Mtb FBA inh,BioA inh,FadD28 binding,Mtb FBA inh conf,GDH-TPI counter-2,others
COc1ccc(CCNC(=O)Cn2ccc3cc(S(=O)(=O)N4CCCC4)ccc32)cc1OC,-3.5,-3.4,1.4,-1.8,-2.3,·,·,
Cc1ccc2cc(C#N)c(NCc3ccccc3)nc2c1,2.4,-4.6,32.3*,·,-4.8,52.9*,44.3*,
Cc1nc2nc(Cc3ccccc3)nn2c(C)c1Cl,8.9,-4.0,0.6,0.9,-1.5,·,·,
C[C@H]1CN([C@@H](C)CO)C(=O)Cc2cc(NC(=O)NC3CCCCC3)ccc2O[C@@H]1CN(C)C(=O)NC1CCCCC1,·,·,·,-0.7,·,·,·,
O=C(Nc1ccc(Cl)cc1)N[C@H]1CC[C@@H](CCn2cc(Cc3ccccc3)nn2)O[C@@H]1CO,·,·,·,-2.2,·,·,·,
CC1(C)Cc2c(c(-c3ccco3)nc3sc4c(NCCO)ncnc4c23)CO1,29.8,-6.0,44.0*,·,-2.0,135.2*,101.2*,
O=C(NC[C@@H]1[C@@H](c2ccccc2)[C@@H](CO)N1CC1CCCC1)c1ccccc1,·,·,·,2.1,·,·,·,
C/C=C/c1ccc2c(c1)O[C@@H](CN(C)C(=O)NC(C)C)[C@H](C)CN([C@@H](C)CO)S2(=O)=O,·,·,·,0.0,·,·,·,
COc1cccc(-c2ccc3c(c2)O[C@H](CN(C)C(=O)C2CCC2)[C@H](C)CN([C@@H](C)CO)S3(=O)=O)c1,·,·,·,-0.1,·,·,·,
CCC(=O)N[C@@H]1CC[C@H](CC(=O)NCc2cc(F)cc(F)c2)O[C@H]1CO,·,·,·,-1.6,·,·,·,
Cn1ccnc1-c1ccc(-c2nccn2C)cc1,-7.0,1.2,52.2*,-5.1,-1.4,+,186.4*,
Cc1ccc2oc(C(=O)Nc3ccc(S(=O)(=O)Nc4onc(C)c4C)cc3)c(C)c2c1,7.0,-5.6,-0.9,-1.6,-2.5,·,·,
CCc1nn(CC(=O)NCCCc2ccccc2)c(=O)c2cc3c(OC)cccc3n12,-8.2,-2.3,12.1,-1.2,-3.8,·,·,
Cc1cc(=O)oc2cc(OCC(=O)N3CCN(C(=O)C4COc5ccccc5O4)CC3)ccc12 (stereo unspecified),15.5,8.1,34.8*,2.2,-1.0,+,+,
O=C(Nc1ccccc1F)N[C@@H]1C=C[C@@H](CC(=O)N2CCCCC2)O[C@H]1CO,·,·,·,3.6,·,·,·,
CC(=O)c1ccc(NC(=O)CN2CCN(CC(=O)Nc3ccc(C(C)=O)cc3)CC2)cc1,7.0,·,3.9,-0.1,-0.9,·,·,
Cc1ccc(S(=O)(=O)Nc2ccc3c(c2)C(=O)N([C@@H](C)CO)C[C@H](C)[C@@H](CN(C)C(=O)c2ccncc2)OCCCC[C@@H](C)O3)cc1,·,·,·,-0.6,·,·,·,
CCOC(=O)c1cnn(-c2cc(C)nc3c(-c4ccccc4)c(C)nn23)c1N,-1.5,4.8,11.1,-0.4,-0.8,·,·,
CN(C)C(=O)c1cn(-c2ccccc2)nc1-c1cc2ccccc2o1,4.4,4.9,17.6,-1.0,0.1,·,·,
Cc1ccccc1S(=O)(=O)N1C[C@H]2[C@@H](c3ccccc31)[C@@H](CO)N2C(=O)CC1CC1,·,·,·,2.5,·,·,·,
CCc1c(C)c(C#N)c2[nH]c3ccccc3n2c1=S,11.2,-18.8,29.5*,·,0.4,64.5*,59.8*,
Cc1cc(=O)oc2cc(OCC(=O)N3CCC(C(=O)O)(c4ccccc4)CC3)ccc12,12.8,8.8,27.8*,1.7,-2.7,18.8,26.1*,
Cc1cc(=O)oc2cc(OCC(=O)N3CCN(Cc4ccccc4)CC3)ccc12,16.8,1.6,35.2*,2.2,1.1,9.3,-3.3,
CN(C)C(=O)c1cccc(-c2cccc3nccn23)c1,6.7,·,40.8*,2.5,-3.8,87.8*,58.5*,
CN1CCN(C(=O)c2ccc3nc(-c4ccccc4)c(-c4ccccc4)nc3c2)CC1,10.4,2.7,30.2*,·,-0.9,168.1*,135.2*,
SMILES,GDH-TPI counter-1,Rv3671c inh,Mtb FBA inh,BioA inh,FadD28 binding,Mtb FBA inh conf,GDH-TPI counter-2,others
O=C(Oc1ccc2ccc(=O)oc2c1)C1CCCCC1,7.5,1.2,108.4*,·,-0.9,+,+,
CC(C)NC(=O)N(C)C[C@@H]1Oc2ccc(NC(=O)CCC(F)(F)F)cc2C(=O)N([C@@H](C)CO)C[C@H]1C,·,·,·,-2.8,·,·,·,
Nc1ncc(-c2ccc(F)cc2)nc1N1CCN(CCO)CC1,16.4,·,47.3*,-1.1,-1.5,123.2*,89.1*,
CCOc1ccc(/C=N/NC(=O)c2cc3c(OC)cc(OC)cc3[nH]2)cc1OC,29.8,16.1,5.4,0.4,1.2,·,·,
c1ccc2c(c1)CCN(c1nc3ccccc3n3cnnc13)C2,4.3,-20.7,5.3,3.3,-4.2,·,·,
O=c1oc2ccc3ccccc3c2cc1-c1nnc(-c2ccccc2)o1,1.3,6.9,50.9*,-1.7,3.0,39.3*,32.3*,
C/C=C/c1ccc2c(c1)O[C@@H](CN(C)C(=O)c1cccc(F)c1)[C@H](C)CN([C@@H](C)CO)S2(=O)=O,·,·,·,2.1,·,·,·,
Cc1ccc(-n2c3c(cc(C(=O)NCc4ccco4)c2=O)C(=O)CCC3)cc1,3.1,-1.6,0.6,30.7,1.4,·,·,
CCC(C)Sc1cccc(-c2nc3cc(C)ccn3c2NCc2ccccc2)c1 (stereo unspecified),12.1,5.4,32.9*,-0.5,-4.3,48.7*,36.5*,
Cc1noc(C)c1NC(=O)Nc1ccc2c(c1)CC(=O)N([C@H](C)CO)C[C@H](C)[C@@H](CN(C)S(=O)(=O)c1cccs1)O2,·,·,·,2.0,·,·,·,
COc1cc2nc(N3CCN(C(=O)C4COc5ccccc5O4)CC3)nc(N)c2cc1OC (stereo unspecified),17.9,3.8,85.3*,16.7,-3.9,148.2*,109.9*,
Cn1c(O)c(C=Nc2ccc(Cl)cc2)c(=O)n(C)c1=O,8.7,-1.4,-3.2,-0.7,-2.6,·,·,
Cc1nc2c(C(=O)N3CCC4(CC3)OCCO4)cnn2c(C)c1Cc1cccc(Cl)c1,-5.6,0.3,31.5*,17.2,-5.2,+,191.5*,
COc1ccc2oc(=O)c(C(=O)NCc3cccnc3)cc2c1,3.8,5.6,43.7*,3.6,-0.2,-4.1,-5.3,
Cc1ccc(/C=N/n2c(-c3ccccc3)n[nH]c2=S)cc1,-0.7,-0.1,-1.4,-1.6,-0.6,·,·,
COCC(=O)N(C)C[C@@H]1Oc2ncc(C#CC3(O)CCCC3)cc2C(=O)N([C@@H](C)CO)C[C@H]1C,·,·,·,-3.4,·,·,·,
CCC(O)CNc1nc(SC)nc2sc3c(c12)CCN(C)C3 (stereo unspecified),16.7,-4.6,84.0*,3.8,-0.7,0.0,-5.5,
COCCn1c(=N)c(S(=O)(=O)c2ccc(F)cc2)cc2c(=O)n3ccccc3nc21,9.5,-6.8,34.2*,-2.9,-2.4,51.6*,40.8*,
Cc1cc(C(=O)Nc2cccc3c2O[C@H](CN(C)Cc2ccc(Oc4ccccc4)cc2)[C@@H](C)CN([C@H](C)CO)C3=O)n(C)n1,·,·,·,-0.1,·,·,·,
C[C@H](CO)N1C[C@H](C)[C@@H](CN(C)C(=O)NC2CCCCC2)OCCCC[C@H](C)Oc2ccc(NC(=O)Nc3cccc4ccccc34)cc2C1=O,·,·,·,-4.5,·,·,·,
